GLS inhibitor – blocks human kidney-isoform glutaminase activity; O94925; Potency, µM (series often up to 45.5 µM), without a hit: at the highest dose activity change, negative = inhibition, usual class: inhibitors; 0.21% of 410,000 active; AID 624170; GLS enzymatic activity, qHTS titration; further: on the % scale 0 is the no-effect control and ±100 the full control effect
Target sequence (O94925 whole entry, looked up, canonical isoform): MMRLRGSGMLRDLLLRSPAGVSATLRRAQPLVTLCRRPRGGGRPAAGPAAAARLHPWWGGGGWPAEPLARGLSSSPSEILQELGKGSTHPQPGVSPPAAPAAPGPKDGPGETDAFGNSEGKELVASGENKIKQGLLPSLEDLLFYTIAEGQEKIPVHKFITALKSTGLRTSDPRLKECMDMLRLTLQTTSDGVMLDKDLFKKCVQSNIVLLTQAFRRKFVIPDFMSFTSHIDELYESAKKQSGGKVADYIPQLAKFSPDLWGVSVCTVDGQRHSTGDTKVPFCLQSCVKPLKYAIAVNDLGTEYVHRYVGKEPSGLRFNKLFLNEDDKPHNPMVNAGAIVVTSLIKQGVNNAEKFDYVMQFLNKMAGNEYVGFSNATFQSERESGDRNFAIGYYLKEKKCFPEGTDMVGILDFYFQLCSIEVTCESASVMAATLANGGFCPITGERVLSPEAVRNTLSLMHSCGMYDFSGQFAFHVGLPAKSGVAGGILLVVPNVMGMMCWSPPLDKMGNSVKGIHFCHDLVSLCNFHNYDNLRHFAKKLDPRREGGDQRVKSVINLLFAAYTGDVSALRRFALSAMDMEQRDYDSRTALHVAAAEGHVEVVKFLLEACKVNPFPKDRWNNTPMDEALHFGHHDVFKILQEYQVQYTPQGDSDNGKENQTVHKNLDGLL
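Two-point fluorescence kinetic (t0, 30 min RT) for hKGA; glutamate detected via glutamate oxidase–HRP–Amplex Red. Substrate: 1 mM L-glutamine solution; buffer 45 mM KH2PO4, pH 8.2.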
JMJD2A Tudor inh – JMJD2A Tudor domain (human) inhibition; O75164; AlphaScreen JMJD2A-Tudor / H3K4me3 peptide binding; Potency, µM (highest dose often 114 µM), without a hit: at the top dose activity change, negative = inhibition, hits mostly inhibitors; 4.4% of 390,000 active; AID 504339; further: on the % scale 0 is the no-effect control and ±100 the full control effect; nearly all actives have a fitted effect of over 50% in size
BAZ2B inh – BAZ2B (human) inhibition. Q9UIF8. AlphaScreen BAZ2B-H3K14Ac peptide displacement. Potency, µM (highest dose often 114 µM), inactives show at the top dose activity change, negative = inhibition, actives largely listed as inhibitors. 4.4% of 360,000 active. AID 504333; further: on the % scale 0 is the no-effect control and ±100 the full control effect; nearly all actives have a fitted effect of over 60% in size
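AlphaScreen displacement: compounds (up to 110uM) incubated 30 min at room temperature with a preformed 50 nM BAZ2B/50 nM biotinylated H3K14Ac peptide complex in PBS pH 7.4 with Tween-20. Donor and acceptor beads at 10 ug/mL final added, 20 min light-protected before reading.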
G9a block – inhibitors of human histone lysine methyltransferase G9a | G9a H3K9 monomethylation, AlphaScreen, 2 h | Potency, µM (series often up to 102 µM), for inactives: at the highest dose activity, negative = inhibition, usual class: inhibitors | 8.8% of 350,000 active | AID 504332; further: on the % scale 0 is the no-effect control and ±100 the full control effect; nearly all actives have a fitted effect of over 75% in size
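Methyltransferase reactions run at room temperature for 2 h (20 nM enzyme, 500 nM biotin-H3K9 peptide, 20 uM SAM) after a 15 min compound preincubation; product detected by AlphaScreen beads and anti-H3K9me1 antibody.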
HP1b chromo inh – blocks HP1-beta chromodomain binding to methylated histone tails; P83916; AlphaScreen HP1-beta / biotin-H3K9me3 peptide binding; Potency, µM (top dose mostly 114 µM), for inactives: at the highest dose activity change, negative = inhibition, usual class: inhibitors; 0.56% of 390,000 active; AID 540317; further: nearly all actives have a fitted effect of over 70% in size
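AlphaScreen: HP1-beta (50 nM) preformed 30 min with biotin-H3(1-18)K9me3 peptide (50 nM) in PBS pH 7.4, 0.01% Tween-20. Compound added for 30 min at RT, then streptavidin donor/nickel chelate acceptor beads (10 ug/mL) for 30 min.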
L3MBTL1 inh – blocks human L3MBTL1; AlphaScreen L3MBTL1–H3K9me1 peptide binding; 0.66% of 230,000 active; Q9Y468; AID 485360; Potency, µM (titrated, usually from 57.1 µM), inactives show at the top dose activity, negative = inhibition, most hits filed as inhibitors; further: on the % scale 0 is the no-effect control and ±100 the full control effect; nearly all actives have a fitted effect of over 60% in size
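AlphaScreen proximity signal between nickel-chelate acceptor and streptavidin donor beads (final 10 ug/mL) reports binding of 50 nM L3MBTL1 to 75 nM biotin-H3 K9me1 peptide; complex incubated with compounds 30 min at room temperature; cefsulodin titration as control.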
Starred values were filed as active, the others as inactive; ? = inconclusive; / = no result given; ! = a repeat was not active; [ ] = dose if it differs, or a comment. Compounds with a hit are over-represented: about 10% of the library has one in this group of screens. The call rests on the fitted dose curve; in most records, active means well fitted curve in the direction sought with a large enough effect; inconclusive means small, poorly fitted or top-dose-only effect, or another doubt; inactive means no such curve, though single readings can be large; an effect the other way counts as inactive or inconclusive. Potency means the concentration at half of the fitted maximal effect.

SMILES | GLS inhibitor | JMJD2A Tudor inh | BAZ2B inh | G9a block | HP1b chromo inh | L3MBTL1 inh
O=C(N/N=C\C1C(=O)NC(=S)N(c2ccccc2)C1=O)c1ccc(O)cc1 (stereo not drawn) | 0% | 79µM* | 25µM* | 8.9µM* | 22% | /
CN[C@@H](C)[C@H](O)c1ccccc1 | / | / | / | 0.045µM* | / | /
Cc1c(CCC(=O)N2CCCCC2)c(=O)oc2cc3occ(C(C)(C)C)c3cc12 | 9% | ? | -4% | -32%[59 µM] | 17% | /
CCn1cc(C(=O)NCCc2ccc(OC)c(OC)c2)c(=O)c2cc(S(=O)(=O)N(C)C3CCCCC3)ccc21 | 5% | -35% | / | ? | 1% | /
CCn1c(O)c(C=Nc2ccc(S(N)(=O)=O)cc2)c(=O)[nH]c1=S | 5% | ? | -2% | ? | 22% | -2%
C[n+]1c(-c2ccccc2)cc(CCCCc2cc(-c3ccccc3)[n+](C)c(-c3ccccc3)c2)cc1-c1ccccc1 | 0% | ? | ? | 40µM* | -19% | 1%
CCCOc1ccc(N2C(=O)CC(N3CC=C(c4ccccc4)CC3)C2=O)cc1 (stereo not drawn) | -5% | -15% | -35% | ? | 16% | -12%[11.4 µM]
CC(=O)N1CCN(Cc2ccc(Cl)nc2)CC1 | 1% | 1% | -3% | -44%[2.33 µM] | 16% | /
COc1ccc(OCC(=O)N2CCN(CC3CC4C=CC3C4)CC2)cc1 (stereo not drawn) | 8% | 5.6µM* | 50µM* | 18µM* | ? | 2%
COc1ccc(NC(=O)CN2C(=O)CN=C(c3ccccc3)c3ccccc32)c(OC)c1 | -8% | -28% | ? | -2%[59 µM] | ? | /
O=c1[nH]c(=S)n(C2CC2)c(O)c1C=NCc1cccnc1 | -13% | 28µM* | -4% | ? | 29% | -5%
CN1CCN(c2ccc(NC(=O)Oc3ccccc3)cc2)CC1 | 75% | -23% | -1% | 3.5µM* | -1% | /
O=C1NCCN2CCCC12 (stereo not drawn) | 9% | 3% | -8% | 13µM* | 54% | 4%
CCN(CC)c1ccc(C=C2C(=O)NC(=S)NC2=O)cc1 | ? | 45µM* | 50µM* | 7.9µM* | ? | -12%
O=c1c2ccccc2nc(-c2ccco2)n1-c1ccccc1 | -13% | 2% | -1% | ? | 43% | -11%
Cc1ccnc(NS(=O)(=O)c2ccc(N=Cc3c(O)n(C)c(=O)n(C)c3=O)cc2)n1 | 16% | -8%[57.1 µM] | ? | 45µM* | 21% | -3%
C=CCN1C(=O)NC(=O)/C(=C/c2c(CCN(C)C(=O)c3ccccc3)cc3c(c2OC)OCO3)C1=O | -2% | -20% | -37% | ? | 41% | -4%
O=C(c1cc2ccccn2n1)N1CCN(Cc2ccccc2)CC1 | -7% | -1% | 1% | ? | 43% | /
CCOc1cc(-c2ccc(N)c(OCC)c2)ccc1N | ? | ? | 14µM* | ? | 8.9µM* | ?
COc1ccc(CCNc2nccn(-c3ccc(C)c(C)c3)c2=O)cc1OC | 5% | -25% | 45µM* | ? | ? | /
COc1ccc(CCNC(=O)CCS(=O)(=O)c2ccc3c(c2)oc(=O)n3C)cc1OC | 8% | -9% | -17% | 64% | 64% | /
Cc1cc(C)c(C(=O)CN2CCOCC2)c(C)c1 | -2% | ? | -7% | 3.2µM* | 64% | 1%
C[N+]1(C)[C@@H]2CC[C@H]1CC(OC(=O)[C@@H](CO)c1ccccc1)C2 (stereo partly drawn) | -27% | ? | -16% | 7.9µM*! | -9% | /
COc1ccc(C2CC(c3c(O)n(CCc4ccccc4)c(=O)[nH]c3=O)=NN2)cc1OC (stereo not drawn) | ? | -29% | 22µM* | 56µM* | 38% | -15%
CCCn1c(C(C)C)n[nH]c1=S | 14% | ? | 3% | 35µM* | 31% | /
SMILES | GLS inhibitor | JMJD2A Tudor inh | BAZ2B inh | G9a block | HP1b chromo inh | L3MBTL1 inh
CNCCc1nc(N)n[nH]1 | 6% | -8% | ? | 56µM* | 15% | /
NNCc1ccccc1 | -22% | 20µM* | / | -51%[2.33 µM] | -28% | /
COc1ccccc1N1CCN(Cc2cc(C)c(C)cc2O)CC1 | -10% | -21% | -8% | 10%[59 µM] | -5% | /
O=C1NC(=O)N(Cc2ccco2)C(=O)/C1=C/C=C/c1ccco1 | 44% | 35µM* | 32µM* | -175%[59 µM] | 11µM* | /
COc1ccc(CCNCc2ccc3c(c2)n(C)c(=O)n3C)cc1 | -12% | -9% | -4% | -2%[59 µM] | 19% | /
NC1=C(Br)C(=O)c2ccccc2C1=O | 24% | -35% | ? | 50µM* | -10% | -24%
NCc1cccnc1 | 2% | / | / | 2%[12.7 µM] | / | /
Cc1ccc(N2C(=O)NC(=O)/C(=C\C=C\c3ccco3)C2=O)cc1C | 0% | ? | 45µM* | 10µM* | ? | ?
CN1C(=O)C(Cc2ccccc2)C(=O)N(C)C1=O | 11% | -19% | / | / | 18% | /
CSc1ncc(/C=C2/C(=O)NC(=O)N(C)C2=O)cn1 | 13% | -9% | -28% | / | -19% | -1%
Oc1ccc2[nH]cc(CCCCN3CC=C(c4ccccc4)CC3)c2c1 | 15% | / | / | ? | / | /
O=[N+]([O-])c1cccc(CN2CC=C(c3ccc(F)cc3)CC2)c1 | 7% | ? | ? | ? | -15% | 0%
COc1ccc(N2C(=O)NC(=O)/C(=C/c3cccc(OC(=O)c4cccs4)c3)C2=O)cc1Cl | 9% | -13% | 79µM* | 10µM* | 2% | -12%
COc1ccc(CCNC(C)CCc2ccc(OC)cc2)cc1 (stereo not drawn) | 2% | 0% | ? | ? | 9% | /
Cc1ccc(C2CC(=O)C(C=NCCN3CCN(C(=O)Cc4ccccc4)CC3)=C(O)C2)cc1 (stereo not drawn) | 1% | 2%[57.1 µM] | 6% | ? | 17% | 4%
CCCCCCn1c(O)c(C=NC2CCCCC2N)c(=O)[nH]c1=O (stereo not drawn) | 17% | ? | -31% | -2% | 14% | -2%
CC(=O)O[C@H]1[C@H]2[C@@H](OC(=O)Cc3ccccc3)[C@@H](C)C[C@]2(OC(C)=O)C(=O)/C(C)=C/[C@@H]2[C@H](CC[C@@]13CO3)C2(C)C | / | / | / | 12%[59 µM] | / | /

High-throughput results deposited in PubChem by National Center for Advancing Translational Sciences (NCATS).
